A selection: hits, their analogues and other compounds. The true share with any hit is near 32%.
PostGolgi ctrl = growth inhibition of yeast control strain, primary screen, counter-screen for post-Golgi transport modulator project; efflux-deficient yeast background strain, growth absorbance A615, 16 h; inhibition, % at 10 µM; 98,000 tested, 5% active; AID 738, 2007
CYP2C19 inhib = blockers of cytochrome P450 2C19 activity – biochemical, luminescence, ADME assay, primary screen | inhibition, % at 5 µM | 96,000 tested, 21% active | CYP2C19 Supersomes, luciferin-H EGE luminescence, 30 min | AID 778, 2007 | P33261;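 active = CYP2C19 inhibition above a set limit at 5 µM in the primary screen, cut at about 50% in these data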;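 note: plate controls were negative control wells for no effect and 2.5 mM tranylcypromine positive control for full effect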
CYP2C19 act = human CYP2C19 activators, primary screen, biochemical, luminescence | AID 1025, 2008 | 96,000 tested, under 10 active | Cytochrome P450 2C19 (Homo sapiens), P33261 | activation factor at 5 µM | recombinant CYP2C19, luciferin-H EGE luminescence; active compounds read high; 0 = fully inhibited enzyme, 1 = untreated enzyme;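 active = activation factor of at least 2 at 5 µM in the primary screen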;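 note: 0 = wells with 2.5 mM tranylcypromine and 1 = vehicle-only wells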
CYP2C9 inhib = blockers of cytochrome P450 2C9 activity – biochemical, luminescence, ADME assay, primary screen. P11712. CYP2C9 Supersomes, luciferin-H conversion. inhibition, % at 5 µM. 96,000 tested, 20% active. AID 777, 2007;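 active = blocking of liver enzyme CYP2C9 beyond about 50% at 5 µM, limit read from the data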
Target sequence (P11712 whole entry, looked up): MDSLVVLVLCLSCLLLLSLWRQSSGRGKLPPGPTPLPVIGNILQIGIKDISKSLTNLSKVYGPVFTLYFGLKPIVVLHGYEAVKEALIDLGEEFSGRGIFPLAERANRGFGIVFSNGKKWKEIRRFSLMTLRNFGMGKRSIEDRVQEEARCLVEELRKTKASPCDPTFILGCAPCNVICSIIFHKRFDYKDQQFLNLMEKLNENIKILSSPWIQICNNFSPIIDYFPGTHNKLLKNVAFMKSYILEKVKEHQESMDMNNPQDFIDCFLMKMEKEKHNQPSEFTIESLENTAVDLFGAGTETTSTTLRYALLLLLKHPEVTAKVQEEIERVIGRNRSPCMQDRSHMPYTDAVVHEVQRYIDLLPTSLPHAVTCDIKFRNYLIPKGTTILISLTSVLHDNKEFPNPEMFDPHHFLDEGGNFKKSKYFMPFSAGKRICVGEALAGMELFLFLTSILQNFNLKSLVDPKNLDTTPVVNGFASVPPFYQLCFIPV
CYP2C9 activ = human CYP2C9 activators, primary screen, biochemical, luminescence; Cytochrome P450 2C9 (Homo sapiens), P11712; recombinant CYP2C9, luciferin-H conversion; active compounds read high; factor 1 = untreated enzyme, 0 = blocked; activation factor at 5 µM; 96,000 tested, 1.4% active;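 active = activation factor of 2 or more for CYP2C9 at a 5 µM dose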;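 note: 0 = sulfaphenazole-blocked wells and 1 = vehicle-only wells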
PostGolgi yeast = phenotypic screen on post-Golgi transport, primary screen; inhibition, % at 10 µM; post-Golgi transport phenotypic cell assay; AID 739, 2007; 98,000 tested, 0.9% active;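 note: yeast cells grown in 1536-well plates; yeast grown about 18 h at 30C before absorbance read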
An asterisk follows results filed as active. Cut-off read from the data, not from the text of the source, unless noted: active = inhibition above about 30%; inactive = the rest.

How did O=[N+]([O-])c1ccc(NNC(=S)Nc2ccccc2)cc1 do in these assays?
PostGolgi ctrl: -8; CYP2C19 inhib: 59*; CYP2C19 act: 0.4; CYP2C9 inhib: 79*; CYP2C9 activ: 0.2; PostGolgi yeast: 4

How did COc1ccc(C(=O)Nc2nc3nc(-c4ccccc4)cc(=O)n3[nH]2)cc1 do in these assays?
PostGolgi ctrl: 5; CYP2C19 inhib: 5; CYP2C19 act: 1; CYP2C9 inhib: 33; CYP2C9 activ: 0.7; PostGolgi yeast: -2

What do the screens show for `CCC(C)[C@H](NC(=O)Nc1ccc(C(C)=O)cc1)C(=O)OC` (some centres not stated)?
PostGolgi ctrl: -8; CYP2C19 inhib: 4; CYP2C19 act: 1; CYP2C9 inhib: -7; CYP2C9 activ: 1.1; PostGolgi yeast: 6

How did COc1cc(-c2noc(CCCC(=O)NCc3ccccc3)n2)cc(OC)c1OC do in these assays?
PostGolgi ctrl: 4; CYP2C19 inhib: 15; CYP2C19 act: 0.8; CYP2C9 inhib: -3; CYP2C9 activ: 1; PostGolgi yeast: -2

Results for O=C(NCc1ccc2c(c1)OCO2)c1ccc(-c2ccc(Cl)cc2)o1 ?
PostGolgi ctrl: 70*; CYP2C19 inhib: 23; CYP2C19 act: 0.8; CYP2C9 inhib: 100*; CYP2C9 activ: 0; PostGolgi yeast: 16

Results for CCC(=O)N1Cc2ccccc2-c2ccccc2C1=O ?
PostGolgi ctrl: 17; CYP2C19 inhib: 27; CYP2C19 act: 0.7; CYP2C9 inhib: 8; CYP2C9 activ: 0.9; PostGolgi yeast: 0

How did COc1ccccc1Cn1c(CCCO)nc2ccccc21 do in these assays?
PostGolgi ctrl: 0; CYP2C19 inhib: 84*; CYP2C19 act: 0.2; CYP2C9 inhib: 65*; CYP2C9 activ: 0.3; PostGolgi yeast: 8

What do the screens show for `O=C(O)C1CCCCC1C(=O)NCCc1ccncc1` (configuration not stated)?
PostGolgi ctrl: -2; CYP2C19 inhib: 46; CYP2C19 act: 0.5; CYP2C9 inhib: 67*; CYP2C9 activ: 0.3; PostGolgi yeast: -3

Results for COc1ccccc1-c1cc(C(=O)Nc2ccccc2SC)no1 ?
PostGolgi ctrl: 8; CYP2C19 inhib: -12; CYP2C19 act: 1.1; CYP2C9 inhib: -50; CYP2C9 activ: 1.5; PostGolgi yeast: 8

Results for Cc1onc(-c2ccccc2)c1C(N)=O ?
PostGolgi ctrl: 42*; CYP2C19 inhib: -2; CYP2C19 act: 1; CYP2C9 inhib: -10; CYP2C9 activ: 1.1; PostGolgi yeast: 4

What do the screens show for `CCc1cc2cc(C(=O)N3CCN(c4ccccc4)CC3)sc2s1`?
PostGolgi ctrl: 4; CYP2C19 inhib: 43; CYP2C19 act: 0.6; CYP2C9 inhib: 63*; CYP2C9 activ: 0.4; PostGolgi yeast: -2

What do the screens show for `Cc1noc(C)c1S(=O)(=O)N(CC(=O)N1CCCC1)c1ccc(C(C)C)cc1`?
PostGolgi ctrl: 0; CYP2C19 inhib: 40; CYP2C19 act: 0.6; CYP2C9 inhib: 22; CYP2C9 activ: 0.8; PostGolgi yeast: -16

How did Cc1ccc(CNC(=O)CNS(=O)(=O)c2cccc3nsnc23)cc1 do in these assays?
PostGolgi ctrl: 11; CYP2C19 inhib: 31; CYP2C19 act: 0.7; CYP2C9 inhib: 52*; CYP2C9 activ: 0.5; PostGolgi yeast: 1

How did C=CCn1c(SCC(=O)c2ccc(CNC(C)=O)o2)nc2ccccc2c1=O do in these assays?
PostGolgi ctrl: -1; CYP2C19 inhib: 24; CYP2C19 act: 0.8; CYP2C9 inhib: 40; CYP2C9 activ: 0.6; PostGolgi yeast: -3

What do the screens show for `CN(C)CC(C)(C)CNC(=O)C1CCN(Cc2ccccc2O)CC1`?
PostGolgi ctrl: 8; CYP2C19 inhib: 4; CYP2C19 act: 1; CYP2C9 inhib: 11; CYP2C9 activ: 0.9; PostGolgi yeast: 3

Results for O=C(CSc1ccccc1)Nc1cccnc1 ?
PostGolgi ctrl: -2; CYP2C19 inhib: 42; CYP2C19 act: 0.6; CYP2C9 inhib: 7; CYP2C9 activ: 0.9; PostGolgi yeast: 8

How did CCNC(=O)c1ccccc1-c1nc(-c2ccccc2Cl)no1 do in these assays?
PostGolgi ctrl: -1; CYP2C19 inhib: 15; CYP2C19 act: 0.8; CYP2C9 inhib: 76*; CYP2C9 activ: 0.2; PostGolgi yeast: 15

Results for CCc1nc(N2CCCCC2)c2oc3ccccc3c2n1 ?
PostGolgi ctrl: 21; CYP2C19 inhib: 7; CYP2C19 act: 0.9; CYP2C9 inhib: 4; CYP2C9 activ: 1; PostGolgi yeast: -1

What do the screens show for `CC(C)(C)CC(=O)N1CCC(c2nc3c(nnn3Cc3c(F)cccc3Cl)c(=O)[nH]2)CC1`?
PostGolgi ctrl: 6; CYP2C19 inhib: 52*; CYP2C19 act: 0.5; CYP2C9 inhib: 82*; CYP2C9 activ: 0.2; PostGolgi yeast: 11

What do the screens show for `COc1ccc(Cn2c(CCCO)nc3ccccc32)cc1OC`?
PostGolgi ctrl: 6; CYP2C19 inhib: 91*; CYP2C19 act: 0.1; CYP2C9 inhib: 59*; CYP2C9 activ: 0.4; PostGolgi yeast: 20

Results for CC(C)(C)C(=O)[C@H]1[C@H](c2ccccc2)[C@@]2(N=C(c3ccccc3)OC2=O)C2c3ccccc3C=NN21 (some centres not stated) ?
PostGolgi ctrl: 37*; CYP2C19 inhib: 53*; CYP2C19 act: 0.5; CYP2C9 inhib: 29; CYP2C9 activ: 0.7; PostGolgi yeast: -10

Results for COC(=O)C1C2C=CC3(CN(CC4CCCO4)C(=O)C13)O2 (configuration not stated) ?
PostGolgi ctrl: -5; CYP2C19 inhib: -1; CYP2C19 act: 1; CYP2C9 inhib: -11; CYP2C9 activ: 1.1; PostGolgi yeast: -7

What do the screens show for `OC1CCN(C(c2ccc3ncccc3c2)c2nnnn2C2CCCCC2)CC1` (configuration not stated)?
PostGolgi ctrl: 10; CYP2C19 inhib: -14; CYP2C19 act: 1.1; CYP2C9 inhib: -8; CYP2C9 activ: 1.1; PostGolgi yeast: 0

Results for Fc1ccccc1COc1cccc(/C=N/n2cnnc2)c1 ?
PostGolgi ctrl: 13; CYP2C19 inhib: 99*; CYP2C19 act: 0; CYP2C9 inhib: 68*; CYP2C9 activ: 0.3; PostGolgi yeast: 3

Results for COc1ccc(C2C(C#N)=C(N)Oc3cc(C)n(Cc4ccncc4)c(=O)c32)cc1 (configuration not stated) ?
PostGolgi ctrl: 8; CYP2C19 inhib: 62*; CYP2C19 act: 0.4; CYP2C9 inhib: 72*; CYP2C9 activ: 0.3; PostGolgi yeast: -4

How did Fc1ccc(Sc2cc(Cl)c(-c3ccccc3)nn2)cc1 do in these assays?
PostGolgi ctrl: 39*; CYP2C19 inhib: 45; CYP2C19 act: 0.5; CYP2C9 inhib: 57*; CYP2C9 activ: 0.4; PostGolgi yeast: -3

Results for CN(C)CC(C)(C)CNS(=O)(=O)c1cccc(Cl)c1Cl ?
PostGolgi ctrl: 11; CYP2C19 inhib: 77*; CYP2C19 act: 0.2; CYP2C9 inhib: 32; CYP2C9 activ: 0.7; PostGolgi yeast: 0

Results for CCCc1cn(S(=O)(=O)c2ccc(OC)cc2OC)nc1N ?
PostGolgi ctrl: -7; CYP2C19 inhib: 48; CYP2C19 act: 0.5; CYP2C9 inhib: 12; CYP2C9 activ: 0.9; PostGolgi yeast: -4

Assay outcomes as filed in PubChem.
